Source: PubChem
SMN2 splice up: enhancers of SMN2 splice variant expression | HEK293 SMN2-luciferase splicing reporter, luminescence, 30-36 h | Potency, µM (titrated, usually from 46.1 µM), for the others: at the top dose activity change, positive = activation, actives largely listed as activators | 210,000 tested, 2.8% active | AID 1458; note: % of control where 0% means no effect; nearly all actives have a fitted effect of over 55% in size
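HEK293 cells carry an SMN2 minigene-luciferase reporter in which exon 7 inclusion puts luciferase in frame. Cells were seeded at 2000 cells/well, attached for 10-12 hours, then exposed to compounds for 30-36 hours at 37C before ONE-Glo luminescence.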
Rab9 promoter act: activates the Rab9 promoter; Huh7 Rab9 promoter-luciferase reporter, luminescence, 24 h; Potency, µM (series often up to 9.22 µM), inactives show top-dose activation, negative = inhibition, most hits filed as activators; 320,000 tested, 2.8% active; note: % of control where 0% means no effect; nearly all actives have a fitted effect of over 60% in size
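Huh7 cells stably carrying Rab9 promoter–luciferase reporter, plated 1500 cells/well, compound added after 2 h and incubated 24 h at 37 °C; luciferase luminescence then read after 10 min with detection reagent.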
NPC1 promoter act: activates the NPC1 promoter. Potency, µM (series often up to 9.22 µM), without a hit: top-dose activation, hits mostly activators. 320,000 tested, 2.4% active. Huh7 NPC1 promoter luciferase reporter, 24 h; note: % of control where 0% means no effect; nearly all actives have a fitted effect of over 60% in size
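Huh7 reporter cells (NPC1 promoter driving luciferase) are dosed with compound for 24 h at 37 °C, 5% CO2; luciferase detection reagent is then added and luminescence measured after 10 min at ambient temperature.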
FLuc modulator: firefly luciferase modulation, counter-screen for miR-21 project; 360,000 tested, 6.9% active; purified FLuc, Km substrates, luminescence inhibition; Potency, µM (titrated, usually from 57.5 µM), without a hit: top-dose activity change, negative = inhibition, actives largely listed as inhibitors; AID 588342;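 note: plate controls were vehicle for no effect and reference inhibitor for full effect; nearly all actives have a fitted effect of over 55% in size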
Target sequence (P08659 whole entry, looked up): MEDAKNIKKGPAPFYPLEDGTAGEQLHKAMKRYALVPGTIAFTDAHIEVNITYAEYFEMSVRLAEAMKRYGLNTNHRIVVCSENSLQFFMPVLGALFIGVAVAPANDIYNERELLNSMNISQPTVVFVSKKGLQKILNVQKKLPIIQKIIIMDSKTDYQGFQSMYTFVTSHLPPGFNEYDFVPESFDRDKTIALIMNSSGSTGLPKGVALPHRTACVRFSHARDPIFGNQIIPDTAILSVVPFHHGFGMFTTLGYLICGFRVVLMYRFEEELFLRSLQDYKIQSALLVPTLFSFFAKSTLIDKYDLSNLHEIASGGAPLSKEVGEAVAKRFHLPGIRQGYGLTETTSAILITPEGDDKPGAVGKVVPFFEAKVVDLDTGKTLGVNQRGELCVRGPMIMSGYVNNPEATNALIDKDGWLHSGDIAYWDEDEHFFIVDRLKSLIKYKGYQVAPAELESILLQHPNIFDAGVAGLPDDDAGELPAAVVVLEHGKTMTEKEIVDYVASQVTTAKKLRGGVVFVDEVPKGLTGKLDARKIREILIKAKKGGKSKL
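Biochemical qHTS of compounds, final roughly 60 µM downward over six points, against 10 nM purified firefly luciferase using Km concentrations of substrates (10 uM D-luciferin, 10 uM ATP) in Tris acetate pH 7.5 buffer; luminescence output.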
Luc counter: Kinase-Glo luciferase inhibition (counter-screen); Kinase-Glo luciferase, ATP luminescence, 8 min; Potency, µM (titrated, usually from 38.3 µM), for inactives: at the top dose activity change, negative = inhibition, usual class: inhibitors; 200,000 tested, 0.28% active; Q27757; AID 1379; note: % is set by controls: 0 for no effect and ±100 for the full control effect; nearly all actives have a fitted effect of over 60% in size
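Inhibition of Kinase-Glo luciferase light generation was assessed at 10 uM ATP in pH 7.2 imidazole buffer, with luminescence measured after eight minutes at ambient temperature.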
* marks the source's active call; other numbers are inactive results; ? = inconclusive; nt = no result given; [ ] = remark or other dose. Sampled rows, rich in hits. Any-hit rate of the full collection: about 7.3%. Calls come from the whole dose curve; as a rule, active = well fitted curve in the direction sought with a large enough effect; inconclusive = small, poorly fitted or top-dose-only effect, or another doubt; inactive = no such curve, though single readings can be large; an effect the other way counts as inactive or inconclusive. Potency is the fitted concentration of half-maximal effect.

SMILES | SMN2 splice up | Rab9 promoter act | NPC1 promoter act | FLuc modulator | Luc counter
CCOC(=O)N1CCc2c(sc(NCc3sccc3C)c2C(=O)Nc2ccccc2OCC)C1 | nt | nt | nt | -16.3% | nt
CCN=C1S/C(=C\c2sccc2C)C(=O)N1CC | 24.4% | ? | ? | 12µM* | -0.9%
CC(=O)c1ccc(NC(=O)Cn2c(=O)cc(C)c3c(C)nn(-c4cccc(F)c4)c32)cc1 | nt | nt | nt | -9.5% | nt
Cc1[nH]n(C(N)=S)c(=O)c1N=Nc1ccc([N+](=O)[O-])cc1Cl | nt | 29.6% | ? | 9.53µM* | nt
CCC(=O)N1c2ccccc2CC1C(=O)NCCc1ccccc1C (stereo not drawn) | nt | nt | nt | -4.7% | nt
O=C(COc1ccccc1F)Nc1ccc(OCc2cc(=O)n3ccccc3n2)cc1 | nt | nt | nt | -9.2% | nt
Cc1ccc(S(=O)(=O)N2CCN(Cc3noc(CCC(=O)N4CCCCC4)n3)CC2)c(C)c1 | nt | nt | nt | -1.7% | nt
O=C(Nc1ccc(Cl)c(-c2nc3ccccc3[nH]2)c1)c1ccc2c(c1)OCO2 | 6.0% | -0.1% | 8.1% | 12µM* | -0.5%
COc1cc(/C=C2\CCc3ccccc3C2=O)cc(OC)c1OC | -35.2% | -2.0% | 1.3% | ? | 1.3%
Cc1cccc(/C(N)=N/OC(=O)c2ccncc2)c1 | nt | 3.98µM* | 1.12µM* | 8.49µM* | nt
COc1ccc(CNC(=O)Nc2ccccc2)cc1 | nt | 3.55µM* | ? | 19µM* | nt
CSc1ccccc1C(=O)Nc1nc2ccccc2[nH]1 | 14.1µM* | 4.47µM* | 3.16µM* | ? | -2.5%
Cc1ccc(O)c(C2=NNC(c3ccc(Cl)cc3)C2)c1 (stereo not drawn) | nt | 27.3% | -0.2% | 26.9µM* | nt
CCCc1cc(C(=O)Nc2ccc(C(C)=O)cc2)no1 | -33.9% | 16.9% | 8.0% | ? | -4.3%
COc1cccc(NC(=O)c2csc3c2CCCC3)c1 | 14.1µM* | ? | ? | 9.53µM* | -11.8%
N[C@H]1[C@@H](C(=O)O)[C@H]2C=C[C@H]1C2 | 1.8%[9.22 µM] | nt | nt | nt | -1.5%[7.66 µM]
Cc1nnc(NC(=O)c2ccco2)s1 | 5.6% | 2.4% | -1.2% | 0.1% | 3.4%
Cc1cccc(C(=O)Nc2ccc(-c3nc4ccccc4s3)cc2Cl)c1 | nt | nt | nt | -6.2% | nt
O=c1[nH][nH]cc1C=Nc1ccc(Cl)cc1Cl | -3.9% | -1.8% | -4.5% | 7.57µM* | 8.2%
Cc1ccc(OCc2cc(C(=O)N(CCO)Cc3cccs3)no2)cc1C | nt | 3.55µM* | 3.98µM* | 26.9µM* | nt
COCCNC(=O)CSc1nc2ccccc2nc1Cc1ccc(C)cc1 | nt | nt | nt | 2.3% | nt
COc1ccc(CNC(=O)C2CCN(S(=O)(=O)c3c(C)noc3/C=C/c3cccs3)CC2)cc1 | 0.3% | nt | nt | 4.3% | nt
COc1ccc(OC)c(NC(=O)c2csc(Cl)c2OC)c1 | nt | -2.1% | 1.9% | 15.1µM* | nt
CCCOc1ccc(C2C(=O)N(C3CCCCCC3)CC(=O)N2CCC2=CCCCC2)cc1OC (stereo not drawn) | nt | nt | nt | -7.3% | nt
O=C(CSc1cn(Cc2ccccc2)c2ccccc12)N1CCOCC1 | 12.6µM* | 23.4% | ? | 23.9µM* | 4.3%
SMILES | SMN2 splice up | Rab9 promoter act | NPC1 promoter act | FLuc modulator | Luc counter
O=C(N/N=C/c1ccco1)c1cc(-c2ccncc2)nc2ccccc12 | nt | -3.7% | -14.6% | ? | nt
Cc1ccc(-c2cc(C(=O)NCCc3ccc(S(N)(=O)=O)cc3)c3ccccc3n2)cc1 | -2.3% | 14.5% | 4.0% | 6.01µM* | -6.5%
Cc1cc(C)n(-c2nc3cc(Cl)ccc3nc2N2CCN(c3cccc(C)c3C)CC2)n1 | -11.4% | nt | nt | -1.0% | nt
Cc1cc(NC(=O)C(C)C)n(-c2nc3ccccc3s2)n1 | -6.0% | ? | 20.6% | ? | -7.9%
CC(CC(=O)NCc1ccc(Cl)cc1)CC1=NS(=O)(=O)c2ccccc2N1 (stereo not drawn) | nt | nt | nt | -9.9% | nt
COc1cccc(OCCCn2c(-c3ccc(Cl)cc3)nc3ccccc3c2=O)c1 | 12.4% | nt | nt | -1.9% | nt
CCCCc1nc2ccccc2n2c(-c3ccc(C)cc3)c3c(=O)n(C)c(=O)n(C)c3c12 | 5.2% | nt | nt | 5.5% | nt
O=C(Nc1ccc2oc(-c3ccccc3F)nc2c1)c1ncn[nH]1 | 14.1µM* | 0.501µM* | 0.355µM* | 2.13µM* | -14.3%
O=C(c1cc(-c2cccs2)nc2ccccc12)N1CCN(c2ccccc2O)CC1 | -65.8% | 18.4% | 4.6% | 21.3µM* | 6.1%
